The results in this text go back to PubChem BioAssay.

Experiment [1] is described as follows: antimalarial activity against Dd2 strain (AID 2302;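 active means growth inhibition above 50% at the single 2 µM test dose, taken to imply half-maximal potency below 2 µM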;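 further: 0% = DMSO untreated growth and 100% = chloroquine plus artemisinin killed control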). As to conditions: P. falciparum Dd2 in RBCs, LDH growth readout, 72 h; at 2 µM; stronger effect = higher value.
Experiment [2] can be described thus: HepG2 cytotoxicity, primary screen, cytotoxicity control for P. falciparum antimalarial project, cell-based, ATP luminescence (AID 2303;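 active means inhibition above 50%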;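 further: 0% = DMSO wells and 100% = digitonin-killed cells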). As to conditions: HepG2 viability, 24-48 h, at 10 µM, stronger effect = higher value.
For experiment [3], the target named is L-lactate dehydrogenase (Plasmodium falciparum (isolate CDC / Honduras)) (UniProt Q27743). Description: PfLDH activity inhibition – cell lysate, 3D7 strain, counter-screen for P. falciparum growth inhibition project (AID 2304).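 Further: 0% = vehicle and 100% = reference inhibitor.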 To be noted: P. falciparum 3D7 crude extract, LDH APAD/NBT absorbance; at 2 µM; stronger effect = higher value. Background: The purpose of a counterscreen is to sort out artefacts and off-target activity.

The nature of experiment [4]: inhibition of 3D7 malaria parasite growth – strain 3D7 (AID 2306).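 Further: 0% = DMSO wells and 100% = chloroquine plus artemisinin control wells.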 To be noted: P. falciparum 3D7 erythrocytic growth, LDH absorbance, 72 h; at 2 µM; stronger effect = higher value.
Experiment [5] concerns the target Calcium-dependent protein kinase 1 (Plasmodium falciparum (isolate 3D7)) (UniProt P62344). Description: PfCDPK1 kinase inhibitors, biochemical, TCAMS library (AID 1159585; cut-off not given, nearly all actives have IC50 up to about 0.98 µM;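 further: inhibitors leave more ATP so luminescence rises with inhibition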). As to conditions: recombinant PfCDPK1, Kinase-Glo ATP depletion luminescence. On the technique in general: In Kinase-Glo more light means more ATP remaining.
For experiment [6], the target named is Plasmodium falciparum protein kinase 6 (PK6, PF3D7_1337100) (UniProt Q8IDW1). Description: PfPK6 kinase inhibitors, biochemical, TCAMS library (AID 1159586). As to conditions: recombinant PfPK6, Kinase-Glo ATP depletion luminescence.
The target of experiment [7] is Protein kinase 7 (PK7), Plasmodium falciparum 3D7 (PF3D7_0213400) (UniProt Q7YTF7). Description: inhibition of Plasmodium PK7 catalytic activity – biochemical, TCAMS antimalarial set, Kinase-Glo luminescence (AID 1159587). As to conditions: recombinant PfPK7, Kinase-Glo ATP depletion luminescence.
Experiment [8] addresses Calcium-dependent protein kinase 4 (Plasmodium falciparum (isolate 3D7)) (UniProt Q8IBS5). Description: PfCDPK4 kinase inhibitors, biochemical, TCAMS library (AID 1159588; cut-off not given, nearly all actives have IC50 up to about 0.91 µM). To be noted: recombinant PfCDPK4, Kinase-Glo ATP depletion luminescence.

Each structure is given as a SMILES string. Values without a mark were called inactive. For some of these results: Potency and affinity values are given separately. Active and inactive are the calls of the source. Unless noted, how the calls were made is not given here.

The inhibition is the change of the read-out against control, counted positive when it falls.

Protein kinase 7 (PK7), Plasmodium falciparum 3D7 (PF3D7_0213400), sequence (Q7YTF7 1-343): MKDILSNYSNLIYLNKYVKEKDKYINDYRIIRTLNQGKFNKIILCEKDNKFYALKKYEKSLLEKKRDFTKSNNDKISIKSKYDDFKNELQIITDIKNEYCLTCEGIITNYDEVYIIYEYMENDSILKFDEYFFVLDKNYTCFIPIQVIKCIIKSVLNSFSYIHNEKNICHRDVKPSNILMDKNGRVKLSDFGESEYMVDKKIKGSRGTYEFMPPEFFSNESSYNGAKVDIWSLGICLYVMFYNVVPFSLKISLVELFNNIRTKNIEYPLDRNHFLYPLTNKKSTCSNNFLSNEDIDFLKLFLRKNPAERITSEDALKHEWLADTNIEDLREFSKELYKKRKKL
L-lactate dehydrogenase (Plasmodium falciparum (isolate CDC / Honduras)), sequence (Q27743 whole entry, looked up): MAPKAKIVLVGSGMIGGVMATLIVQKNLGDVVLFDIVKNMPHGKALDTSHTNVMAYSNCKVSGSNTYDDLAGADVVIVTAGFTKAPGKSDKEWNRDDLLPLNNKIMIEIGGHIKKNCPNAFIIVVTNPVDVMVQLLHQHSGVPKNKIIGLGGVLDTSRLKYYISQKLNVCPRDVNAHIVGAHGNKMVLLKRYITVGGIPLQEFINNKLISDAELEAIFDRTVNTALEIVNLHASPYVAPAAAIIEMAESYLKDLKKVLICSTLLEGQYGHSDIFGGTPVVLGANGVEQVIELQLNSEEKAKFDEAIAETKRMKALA
Plasmodium falciparum protein kinase 6 (PK6, PF3D7_1337100), sequence (Q8IDW1 1-305): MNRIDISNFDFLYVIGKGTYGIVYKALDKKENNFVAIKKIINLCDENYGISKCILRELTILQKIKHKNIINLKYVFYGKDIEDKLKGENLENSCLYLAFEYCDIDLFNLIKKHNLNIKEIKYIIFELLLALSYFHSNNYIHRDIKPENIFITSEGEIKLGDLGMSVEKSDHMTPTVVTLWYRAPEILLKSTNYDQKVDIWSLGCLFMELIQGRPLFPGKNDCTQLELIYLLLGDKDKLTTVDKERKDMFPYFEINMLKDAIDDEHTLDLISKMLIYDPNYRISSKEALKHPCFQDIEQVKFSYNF
Calcium-dependent protein kinase 1 (Plasmodium falciparum (isolate 3D7)), sequence (P62344 whole entry, looked up): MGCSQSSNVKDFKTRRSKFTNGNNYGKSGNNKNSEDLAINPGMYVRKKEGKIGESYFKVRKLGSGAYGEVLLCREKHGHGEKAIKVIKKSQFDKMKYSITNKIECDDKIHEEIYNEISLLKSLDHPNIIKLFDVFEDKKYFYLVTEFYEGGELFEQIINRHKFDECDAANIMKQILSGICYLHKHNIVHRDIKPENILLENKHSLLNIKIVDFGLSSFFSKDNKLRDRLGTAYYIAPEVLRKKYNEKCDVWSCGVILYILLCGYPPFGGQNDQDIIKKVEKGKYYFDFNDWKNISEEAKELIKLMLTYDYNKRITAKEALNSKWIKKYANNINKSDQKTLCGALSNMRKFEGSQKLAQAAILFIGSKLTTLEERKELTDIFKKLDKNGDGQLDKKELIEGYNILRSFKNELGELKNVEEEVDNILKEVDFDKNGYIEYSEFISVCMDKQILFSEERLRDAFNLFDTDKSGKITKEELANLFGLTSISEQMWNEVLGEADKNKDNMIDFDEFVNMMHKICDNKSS
Calcium-dependent protein kinase 4 (Plasmodium falciparum (isolate 3D7)), sequence (Q8IBS5 whole entry, looked up): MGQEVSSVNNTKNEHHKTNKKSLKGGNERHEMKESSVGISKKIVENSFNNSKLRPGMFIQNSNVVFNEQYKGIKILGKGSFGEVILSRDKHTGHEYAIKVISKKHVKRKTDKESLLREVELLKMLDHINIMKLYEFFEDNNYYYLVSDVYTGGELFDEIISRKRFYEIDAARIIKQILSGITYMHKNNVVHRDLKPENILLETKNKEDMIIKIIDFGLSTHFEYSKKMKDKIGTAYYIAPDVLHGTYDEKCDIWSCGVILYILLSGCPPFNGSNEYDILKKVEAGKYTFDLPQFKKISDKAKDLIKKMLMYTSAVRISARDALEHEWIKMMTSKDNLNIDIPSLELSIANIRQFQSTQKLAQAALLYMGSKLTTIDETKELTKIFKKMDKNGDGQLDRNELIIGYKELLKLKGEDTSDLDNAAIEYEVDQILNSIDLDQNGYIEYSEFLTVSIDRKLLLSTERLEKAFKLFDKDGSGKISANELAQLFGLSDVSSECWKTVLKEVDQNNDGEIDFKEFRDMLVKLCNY

For the compound `c1cc(CNCC2CCN(CC3CCCCC3)CC2)cc(-n2ccnc2)c1`, the results for the growth inhibition in experiment [1] and in experiment [4] were 99% (active) and 102% (active), respectively. For the same compound, the inhibition in experiment [2] is 18%; in experiment [3], -1%. For the same compound, the result in experiment [5], in experiment [6], in experiment [7] and in experiment [8] was inactive.
In the case of `Cn1c(=O)c2cc(C(=O)NCCCN3CCCCCC3)sc2c2ccccc21`, the growth inhibition in experiment [1] and in experiment [4] was 99% (active) throughout. For the same compound, the inhibition in experiment [2] was 32%; in experiment [3] it was 0%. Also, the result in experiment [5], in experiment [6], in experiment [7] and in experiment [8] was inactive.
For the compound `COc1ccc2cc(CNCCCCCCNCc3ccc4cc(OC)ccc4c3)ccc2c1`, the results for the growth inhibition in experiment [1] and in experiment [4] were 92% (active) and 100% (active), respectively. Besides, the figures for the inhibition in experiment [2] and in experiment [3] were 100% (active) and -6%, respectively. Further, the outcome in experiment [5], in experiment [6], in experiment [7] and in experiment [8] was inactive.
For `CC(C)COc1ccc(Cl)cc1Cc1ccc(-c2nc3c(cnc4ccccc43)[nH]2)o1`, the growth inhibition was 26% in experiment [1] and 87% (active) in experiment [4]. Besides, the inhibition is 21% in experiment [2] and 1% in experiment [3]. Further, the result in experiment [5], in experiment [6], in experiment [7] and in experiment [8] was inactive.
With `COc1cc2ncnc(Nc3ccc(OCc4ccccc4)c(OCc4ccccc4)c3)c2cc1OC`, the growth inhibition in experiment [1] is 57% (active); in experiment [4], 100% (active). Also, the inhibition was 4% in experiment [2] and -1% in experiment [3]. Also, the result in experiment [5], in experiment [6], in experiment [7] and in experiment [8] was inactive.
Turning to `COc1ccccc1N1CCN(CCCCNC(=O)c2ccc(NC(=O)c3ccc4ccccc4c3)cc2)CC1`, the growth inhibition is 18% in experiment [1] and 97% (active) in experiment [4]. In addition, the figures for the inhibition in experiment [2] and in experiment [3] were 16% and 1%, respectively. The result in experiment [5], in experiment [6], in experiment [7] and in experiment [8] was inactive.
With `Cc1noc(C)c1-c1cccc(CNCc2cccc(-c3ccc(-c4nc5c(C)cccc5[nH]4)s3)c2)c1`, the growth inhibition is 75% (active) in experiment [1] and 102% (active) in experiment [4]. Also, the inhibition in experiment [2] was 22%; in experiment [3], 1%. The result in experiment [5], in experiment [6], in experiment [7] and in experiment [8] was inactive.
For the compound `CCCC(CNCc1cccc(SC(F)(F)F)c1)CNc1cc(=O)c2ccccc2[nH]1` (stereo not given), the values for the growth inhibition in experiment [1] and in experiment [4] were 87% (active) and 101% (active), respectively. The inhibition in experiment [2] and in experiment [3] was 5% in each case. Besides, the result in experiment [5], in experiment [6], in experiment [7] and in experiment [8] was inactive.
For the compound `Oc1ccc(CNCCCCCCNCCc2ccc(Cl)cc2)cc1O`, the growth inhibition was 7% in experiment [1] and 94% (active) in experiment [4]. In addition, the inhibition in experiment [2] and in experiment [3] was 2% throughout. The outcome in experiment [5], in experiment [6], in experiment [7] and in experiment [8] was inactive.
Turning to `CCCCC(=O)N(CCOC)Cc1ccc(-c2ccc(CNCCC)cn2)cc1`, the growth inhibition in experiment [1] is 68% (active); in experiment [4], 99% (active). For the same compound, the inhibition in experiment [2] is 30%; in experiment [3], -3%. Besides, the result in experiment [5], in experiment [6], in experiment [7] and in experiment [8] was inactive.
With `Cc1ccccc1Nc1nc(NCc2ccccc2)nc2ccccc12`, the figures for the growth inhibition in experiment [1] and in experiment [4] were 35% and 88% (active), respectively. In addition, the inhibition in experiment [2] is 39%; in experiment [3], -3%. The outcome in experiment [5], in experiment [6], in experiment [7] and in experiment [8] was inactive.
With `Cc1ccccc1C1CCN(C2CCC(NC(=O)c3ccc4c(c3)-c3nocc3C(C)O4)CC2)CC1` (stereo not given), the growth inhibition in experiment [1] is 37%; in experiment [4] it was 88% (active). Moreover, the results for the inhibition in experiment [2] and in experiment [3] were 68% (active) and 4%, respectively. Moreover, the outcome in experiment [5], in experiment [6], in experiment [7] and in experiment [8] was inactive.
Turning to `CS(=O)(=O)CCCNCc1ccc(-c2cc3c(Nc4ccc(OCc5ccccc5)cc4)ncnc3cn2)o1`, the growth inhibition in experiment [1] was 16%; in experiment [4], 87% (active). The inhibition in experiment [2] is 10%; in experiment [3], -8%. Also, the outcome in experiment [5], in experiment [6], in experiment [7] and in experiment [8] was inactive.
In the case of `CN1CCCC(CN2CCN(Cc3cccc(-c4csc(-c5nc6ccccc6[nH]5)c4)c3)CC2)C1` (stereo not given), the growth inhibition in experiment [1] and in experiment [4] was 100% (active) in each case. Besides, the figures for the inhibition in experiment [2] and in experiment [3] were 65% (active) and -4%, respectively. In addition, the outcome in experiment [5], in experiment [6], in experiment [7] and in experiment [8] was inactive.
`Cc1cc(N[C@@H](Cc2ccccc2)C(=O)NCCOc2ccccc2)nc(NCCc2cccs2)n1`: the figures for the growth inhibition in experiment [1] and in experiment [4] were 32% and 95% (active), respectively. The values for the inhibition in experiment [2] and in experiment [3] were 8% and 0%, respectively. Also, the outcome in experiment [5], in experiment [6], in experiment [7] and in experiment [8] was inactive.
As for `Nc1cccc(-c2ccc3ccnc(N)c3c2)c1`, the growth inhibition is 66% (active) in experiment [1] and 91% (active) in experiment [4]. Also, the inhibition was 30% in experiment [2] and -7% in experiment [3]. Further, the outcome in experiment [5], in experiment [6], in experiment [7] and in experiment [8] was inactive.
For the compound `Cc1nnsc1C(=O)Nc1cccc(-c2ccc(-c3nc4c(C)cccc4[nH]3)s2)c1`, the growth inhibition in experiment [1] was 44%; in experiment [4], 100% (active). The inhibition was 46% in experiment [2] and 4% in experiment [3]. The result in experiment [5], in experiment [6], in experiment [7] and in experiment [8] was inactive.
Regarding `CNC(=O)c1cnc(Nc2ccc(N3CCN(C)CC3)cc2)nc1Nc1cccc(OC(C)C)c1`, the growth inhibition in experiment [1] was 102% (active); in experiment [4] it was 100% (active). For the same compound, the inhibition in experiment [2] is 16%; in experiment [3], 4%. For the same compound, the result in experiment [5], in experiment [6], in experiment [7] and in experiment [8] was inactive.
`FC(F)(F)c1ccc2nc(-c3cccc(-c4ccc(CNCCN5CCNCC5)cc4)c3)[nH]c2c1`: the growth inhibition in experiment [1] was 0%; in experiment [4], 96% (active). For the same compound, the inhibition is 17% in experiment [2] and 4% in experiment [3]. Further, the result in experiment [5], in experiment [6], in experiment [7] and in experiment [8] was inactive.
Take `COc1ccc2ncc(Cl)c([C@@H](O)CN3CCC(NCc4cc5c(cn4)OCCO5)CC3)c2c1`: the results for the growth inhibition in experiment [1] and in experiment [4] were 100% (active) and 101% (active), respectively. The inhibition is 8% in experiment [2] and 3% in experiment [3]. Besides, the result in experiment [5], in experiment [6], in experiment [7] and in experiment [8] was inactive.
